Compound activity (PubChem BioAssay)
DT40 TDP1 no CPT – qHTS for Inhibitors of human tyrosyl-DNA phosphodiesterase 1 (TDP1): qHTS in cells in absence of CPT | AID 686978, 2013 | 15% of 420,000 active | Potency, µM (titrated, usually from 46.2 µM), usual class: inhibitors | DT40 Tdp1-/- hTDP1 cells, no CPT, ATP luminescence, 48 h; further: nearly all actives have a fitted effect of over 55% in size
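Chicken DT40 Tdp1-/- cells stably complemented with human TDP1 were seeded at 400 cells/well with DMSO in place of 20 nM camptothecin. After compound pinning, cells grew at least 48 hr at 37 °C; viability read by CellTiter-Glo luminescence.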
IL-1B inflam inh – blocks inflammasome-driven IL-1 beta release. 4.7% of 360,000 active. activity change, % at 57.5 µM. AID 743279. THP-1 LPS/ATP IL-1B secretion, AlphaLISA, 16 h; stronger effect = lower value; in the data active means activity change below about -50%; inconclusive means mostly about -30% to -49%
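Secreted IL-1B measured by AlphaLISA bead assay after 16 h compound exposure of THP-1 cells; compounds (final up to 57.5 uM) added 1 h before LPS (250 ng/mL) and ATP (1.25 mM) stimulation; lower signal means less secretion.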
ClpP mod – qHTS Assay for Activators of ClpP; ATP-dependent Clp protease proteolytic subunit (Bacillus subtilis (strain 168)), P80244; purified B. subtilis ClpP, FRET peptide cleavage, 20 min; Potency, µM (titrated, usually from 57.5 µM); 1.9% of 340,000 active; AID 651965, 2013; active means well fitted falling curve with a large enough effect; inconclusive means small, poorly fitted or top-dose-only effect; inactive means no such curve, though single readings can be large or run the other way; further: the source files actives as falling curves though it sought activators and does not explain the sign; nearly all actives have a fitted effect of over 65% in size
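ClpP 10 microg/mL final, pH 8 Tris/KCl buffer with BSA, glycerol, Tween-20; compound pinned in; FRET-FV substrate; RT 20 min; Ex320/Em430; ΔFRET vs ADEP 5.8 microM, DMSO, no enzyme.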
D3 ag – agonists of human D3 dopamine receptor | P35462 | D3R DiscoveRx beta-arrestin cells, luminescence, 90 min | max activation, % | 0.58% of 410,000 active | AID 652048; in the data active means max activation above about 30%
Target sequence (P35462 whole entry, looked up): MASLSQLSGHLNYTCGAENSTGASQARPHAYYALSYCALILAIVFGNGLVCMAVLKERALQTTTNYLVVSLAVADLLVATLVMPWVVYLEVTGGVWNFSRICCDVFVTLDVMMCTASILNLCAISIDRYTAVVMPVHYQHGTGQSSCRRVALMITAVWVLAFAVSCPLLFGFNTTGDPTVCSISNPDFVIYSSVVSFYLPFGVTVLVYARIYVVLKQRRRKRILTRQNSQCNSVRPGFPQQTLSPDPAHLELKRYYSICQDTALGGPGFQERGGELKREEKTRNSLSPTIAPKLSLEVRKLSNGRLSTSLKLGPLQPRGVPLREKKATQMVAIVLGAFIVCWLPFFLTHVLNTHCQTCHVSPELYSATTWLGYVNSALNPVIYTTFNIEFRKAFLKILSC
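Agonist-mode cell screen: cells plated at 1500/well and incubated overnight at 37 °C, then exposed to library compounds for 90 min at 37 °C. Detection reagent was added for 30–60 min at room temperature, and luminescence was read.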
DRD3 antagonist – blocks the human D3 dopamine receptor | max response, negative = inhibition, % | AID 652054 | P35462 | D3R cells, DiscoveRx beta-arrestin luminescence, antagonist mode; stronger effect = lower value | 2.5% of 360,000 active; in the data active means max response below about -50%; inconclusive means no clear call, values can overlap the other calls
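Cells plated overnight at 1500 cells/well, then exposed to library compounds with dopamine controls for 90 minutes at 37 degrees C. DiscoveRx reagent added for 30–60 minutes at room temperature; luminescence read, quantitative HTS format.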
DT40 TDP1 CPT – growth inhibition of DT40 Tdp1-/-;hTDP1 cells with camptothecin (screen for TDP1 inhibitors). chicken DT40 Tdp1-/-;hTDP1 cells + 20 nM CPT, ATP luminescence, 48 h. Potency, µM (doses to about 46.2 µM), hits mostly inhibitors. 12% of 420,000 active. AID 686979; further: nearly all actives have a fitted effect of over 55% in size
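Chicken DT40 Tdp1-/- cells stably complemented with human TDP1 were seeded at 400 cells/well in medium containing 20 nM camptothecin, exposed to pin-transferred compounds, and grown at 37 °C for at least 48 hr. Viability was read as ATP luminescence.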
Hits are given with their value; i = inactive; ? = inconclusive; nt = no result given; [ ] = dose if it differs, or a comment. Most compounds without a hit are left out; they make up all but 21% or so of the library. Unless noted, the call rests on the fitted dose curve; in most records, active means well fitted inhibition curve with a large enough effect; inconclusive means small, poorly fitted or top-dose-only effect; inactive means flat fitted curve, though single readings scatter.

SMILES | DT40 TDP1 no CPT | IL-1B inflam inh | ClpP mod | D3 ag | DRD3 antagonist | DT40 TDP1 CPT
CCOC(=O)c1sc(NC(=O)CSC(=S)N2CCN(C)CC2)nc1C | 18µM | ? | i | i | i | 26µM
CCOc1ccc(/C=N/Nc2ccccc2)cc1 | 15µM | i | i | i | i | ?
Cc1ccc(SCC(=O)OCC(=O)NC2(C#N)CCCCC2)cc1 | i | i | i | i | i | i
CCOc1cc(-c2nnc(SCC(=O)Nc3ccc(F)c(F)c3)nc2-c2ccc(OC)c(OCC)c2)ccc1OC | i | nt | i | i | nt | i
Cc1cc([N+](=O)[O-])ccc1NC(=O)/C=C/c1cccs1 | ? | ? | i | i | i | i
COc1ccc(N2CC(C(=O)N[C@@H](CC(C)C)C(=O)NC3CCCCC3)CC2=O)cc1 (stereo partly drawn) | i | i | nt | i | i | i
O=C(NC1CCCC1)C(c1ccc(F)cc1)N(C(=O)Cc1cccs1)c1ccc2c(c1)OCCO2 (stereo not drawn) | ? | i | i | i | i | ?
O=C(NCc1ccco1)C1CCN(S(=O)(=O)c2cccc([N+](=O)[O-])c2)CC1 | i | i | nt | i | i | i
CCC(Sc1nc2ccsc2c(=O)n1-c1ccc(Cl)c(C)c1)C(=O)NCc1ccco1 (stereo not drawn) | ? | -71.0 | i | i | i | ?
CCCCC/C=C\CCC(=O)N[C@H]1[C@H](Oc2c3cc4cc2Oc2ccc(cc2Cl)[C@@H](O[C@@H]2O[C@H](CO)[C@@H](O)[C@H](O)[C@H]2NC(C)=O)[C@@H]2NC(=O)[C@H](NC(=O)[C@@H]4NC(=O)[C@H]4NC(=O)[C@@H](Cc5ccc(c(Cl)c5)O3)NC(=O)[C@H](N)c3ccc(O)c(c3)Oc3cc(O)cc4c3)c3ccc(O)c(c3)-c3c(O[C@H]4O[C@H](CO)[C@@H](O)[C@H](O)[C@@H]4O)cc(O)cc3[C@@H](C(=O)O)NC2=O)O[C@H](CO)[C@@H](O)[C@@H]1O | i | nt | nt | i | nt | i
CS(=O)(=O)c1ccc2nc(NC(=O)CCS(=O)(=O)c3ccccc3)sc2c1 | 5.2µM | -93 | nt | i | i | 5.2µM
O=C1C=C(c2cccc(Br)c2)C[C@@H](c2ccc(Cl)cc2)C1 | ? | i | i | i | ? | 16µM
O=C(COC(=O)c1cccc(Br)c1)NCc1ccco1 | i | i | nt | i | i | i
O=C(Nc1ccc(Br)cn1)c1coc(=O)c(Br)c1 | 3.7µM | ? | nt | i | i | 1.5µM
N#CC1=C(N)Oc2n[nH]c(-c3cccs3)c2C1c1cccs1 (stereo not drawn) | i | -90.6 | i | i | ? | ?
CCOc1ccccc1C(=O)Nc1cc(-c2nc3cccnc3s2)ccc1C | 5.2µM | nt | i | i | nt | 8.2µM
O=c1[nH]cc(S(=O)(=O)Nc2ccc3c(c2)OCO3)c(=O)[nH]1 | i | i | nt | i | i | i
COc1ccc(N2CCN(c3n[nH]c(N)n3)CC2)cc1 | i | i | nt | i | i | i
Cc1ccc(SCCOCCN2CCc3ccccc3C2)cc1 | 16µM | i | i | i | -105 | ?
COc1cccc(NC(=O)Cn2c(=O)n(CCc3cccc(C)c3)c(=O)c3ccccc32)c1 | i | nt | i | i | nt | i
CCCCN(C=O)c1c(CC)nc2c(OCC3CCCCC3)cccn12 | 9.2µM | i | i | i | i | 21µM
CCOc1cccc(NC(=O)C2CC(=O)N(C)C(=Nc3ccc(F)cc3)S2)c1 (stereo not drawn) | ? | nt | i | i | nt | ?
COc1ccc(-c2cc(C(=O)OCC(=O)NC3CC3)c3ccccc3n2)cc1OC | ? | i | nt | i | i | i
CCCC(=O)NC(=S)c1c(C)n(C)n(-c2ccccc2)c1=O | i | i | i | 38.1 | i | i
COCC(=O)N/N=C\c1ccccc1OC/C=C/c1ccccc1 | 26µM | i | i | i | i | ?
SMILES | DT40 TDP1 no CPT | IL-1B inflam inh | ClpP mod | D3 ag | DRD3 antagonist | DT40 TDP1 CPT
Cc1ccc(NC(=O)COC(=O)CC2CC3CCC2C3)cc1S(=O)(=O)N1CCOCC1 (stereo not drawn) | i | i | i | i | i | i
O=C(Oc1c(-c2ccccc2)oc2ccccc2c1=O)c1ccccc1 | 10µM | i | i | i | i | ?
Cc1onc(-c2ccccc2Cl)c1C(=O)NNC(=O)c1ccc(F)cc1 | i | i | nt | i | i | i
COCCN(C(=O)C(F)(F)F)C(C(=O)NC1CCCCC1)c1ccco1 (stereo not drawn) | ? | i | i | i | i | i
COc1cc(-c2nnc(NC(=O)CCS(=O)(=O)c3ccccc3)o2)cc(OC)c1OC | 14.6µM | -54.7 | i | i | i | 16.4µM
CCn1c(C(=O)O)c(CC(=O)N(C)c2ccc(OC)cc2OC)c2ccccc21 | i | i | i | i | i | i
